“And” between values parts separate entries of the source, which are not always exact repeats. Identical values can stand only once. For some of these results: Results with a measured potency or affinity are listed apart. The source holds several records for some structures; these can differ, active in one and inactive in another. The source made the active and inactive calls. Unless noted, no rule for the calls is given here.
What was measured:
[1] = antimalarial activity against Dd2 strain (AID 2302;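 active = growth inhibition above 50% at the single 2 µM test dose, taken to imply half-maximal potency below 2 µM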;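 also: 0% = DMSO untreated growth and 100% = chloroquine plus artemisinin killed control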); conditions: P. falciparum Dd2 in RBCs, LDH growth readout, 72 h; at 2 µM; stronger effect = higher value
[2] = HepG2 cytotoxicity, primary screen, cytotoxicity control for P. falciparum antimalarial project, cell-based, ATP luminescence (AID 2303;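 active = inhibition above 50%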;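 also: 0% = DMSO wells and 100% = digitonin-killed cells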); conditions: HepG2 viability, 24-48 h, at 10 µM, stronger effect = higher value
[3] = biological target: L-lactate dehydrogenase (Plasmodium falciparum (isolate CDC / Honduras)) (UniProt Q27743); assay: PfLDH activity inhibition – cell lysate, 3D7 strain, counter-screen for P. falciparum growth inhibition project (AID 2304);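 also: 0% = vehicle and 100% = reference inhibitor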; conditions: P. falciparum 3D7 crude extract, LDH APAD/NBT absorbance; at 2 µM; stronger effect = higher value
[4] = inhibition of 3D7 malaria parasite growth – strain 3D7 (AID 2306);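 also: 0% = DMSO wells and 100% = chloroquine plus artemisinin control wells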; conditions: P. falciparum 3D7 erythrocytic growth, LDH absorbance, 72 h; at 2 µM; stronger effect = higher value
[5] = biological target: Calcium-dependent protein kinase 1 (Plasmodium falciparum (isolate 3D7)) (UniProt P62344); assay: PfCDPK1 kinase inhibitors, biochemical, TCAMS library (AID 1159585; cut-off not given, nearly all actives have IC50 up to about 0.98 µM;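 also: inhibitors leave more ATP so luminescence rises with inhibition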); conditions: recombinant PfCDPK1, Kinase-Glo ATP depletion luminescence
[6] = biological target: Plasmodium falciparum protein kinase 6 (PK6, PF3D7_1337100) (UniProt Q8IDW1); assay: PfPK6 kinase inhibitors, biochemical, TCAMS library (AID 1159586); conditions: recombinant PfPK6, Kinase-Glo ATP depletion luminescence
[7] = biological target: Protein kinase 7 (PK7), Plasmodium falciparum 3D7 (PF3D7_0213400) (UniProt Q7YTF7); assay: inhibition of Plasmodium PK7 catalytic activity – biochemical, TCAMS antimalarial set, Kinase-Glo luminescence (AID 1159587); conditions: recombinant PfPK7, Kinase-Glo ATP depletion luminescence
[8] = biological target: Calcium-dependent protein kinase 4 (Plasmodium falciparum (isolate 3D7)) (UniProt Q8IBS5); assay: PfCDPK4 kinase inhibitors, biochemical, TCAMS library (AID 1159588; cut-off not given, nearly all actives have IC50 up to about 0.91 µM); conditions: recombinant PfCDPK4, Kinase-Glo ATP depletion luminescence
Chain of Calcium-dependent protein kinase 4 (Plasmodium falciparum (isolate 3D7)) (Q8IBS5 whole entry, looked up): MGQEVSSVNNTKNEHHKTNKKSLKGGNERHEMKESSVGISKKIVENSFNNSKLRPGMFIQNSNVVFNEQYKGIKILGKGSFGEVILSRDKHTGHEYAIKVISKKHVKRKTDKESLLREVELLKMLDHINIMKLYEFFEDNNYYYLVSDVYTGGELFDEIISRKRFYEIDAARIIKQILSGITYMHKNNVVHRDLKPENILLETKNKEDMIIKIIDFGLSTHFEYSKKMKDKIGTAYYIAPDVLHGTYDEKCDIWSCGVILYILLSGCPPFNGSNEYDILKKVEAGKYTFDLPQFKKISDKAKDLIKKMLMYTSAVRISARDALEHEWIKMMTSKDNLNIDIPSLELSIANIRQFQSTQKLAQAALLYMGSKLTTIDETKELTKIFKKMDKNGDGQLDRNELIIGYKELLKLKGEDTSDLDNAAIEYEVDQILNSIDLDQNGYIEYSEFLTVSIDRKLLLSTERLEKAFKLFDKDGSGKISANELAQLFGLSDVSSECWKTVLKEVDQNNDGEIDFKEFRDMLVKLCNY

Chain of L-lactate dehydrogenase (Plasmodium falciparum (isolate CDC / Honduras)) (Q27743 whole entry, looked up): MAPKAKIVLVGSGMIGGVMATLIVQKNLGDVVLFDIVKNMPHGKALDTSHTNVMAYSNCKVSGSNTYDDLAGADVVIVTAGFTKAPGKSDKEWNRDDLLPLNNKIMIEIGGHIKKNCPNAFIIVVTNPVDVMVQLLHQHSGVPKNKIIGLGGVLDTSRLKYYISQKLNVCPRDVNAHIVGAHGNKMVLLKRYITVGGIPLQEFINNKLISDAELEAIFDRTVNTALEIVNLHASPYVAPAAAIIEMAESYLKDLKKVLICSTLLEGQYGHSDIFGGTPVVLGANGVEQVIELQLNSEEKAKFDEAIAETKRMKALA
Chain of Protein kinase 7 (PK7), Plasmodium falciparum 3D7 (PF3D7_0213400) (Q7YTF7 1-343): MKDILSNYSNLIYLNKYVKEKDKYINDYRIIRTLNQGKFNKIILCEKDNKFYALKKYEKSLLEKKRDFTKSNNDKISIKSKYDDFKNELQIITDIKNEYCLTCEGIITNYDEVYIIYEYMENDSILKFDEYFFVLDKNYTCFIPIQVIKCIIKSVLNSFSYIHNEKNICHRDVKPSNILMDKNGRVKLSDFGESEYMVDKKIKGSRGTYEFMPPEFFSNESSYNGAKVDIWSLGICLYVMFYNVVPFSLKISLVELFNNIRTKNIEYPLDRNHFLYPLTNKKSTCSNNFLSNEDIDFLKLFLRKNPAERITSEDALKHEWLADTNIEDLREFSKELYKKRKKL
Chain of Calcium-dependent protein kinase 1 (Plasmodium falciparum (isolate 3D7)) (P62344 whole entry, looked up): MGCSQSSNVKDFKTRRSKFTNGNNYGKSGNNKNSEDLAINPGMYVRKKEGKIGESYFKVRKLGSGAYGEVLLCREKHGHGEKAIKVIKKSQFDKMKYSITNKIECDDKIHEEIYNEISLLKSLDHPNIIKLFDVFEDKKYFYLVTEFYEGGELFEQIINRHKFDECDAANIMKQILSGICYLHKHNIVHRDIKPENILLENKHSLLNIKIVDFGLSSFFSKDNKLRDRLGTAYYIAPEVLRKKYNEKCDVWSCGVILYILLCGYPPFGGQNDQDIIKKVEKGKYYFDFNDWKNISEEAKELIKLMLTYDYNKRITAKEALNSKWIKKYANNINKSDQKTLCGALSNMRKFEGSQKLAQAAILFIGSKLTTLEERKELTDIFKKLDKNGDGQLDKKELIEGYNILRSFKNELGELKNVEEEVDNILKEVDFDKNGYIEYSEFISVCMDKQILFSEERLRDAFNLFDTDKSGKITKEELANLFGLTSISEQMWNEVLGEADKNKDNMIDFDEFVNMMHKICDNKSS
Chain of Plasmodium falciparum protein kinase 6 (PK6, PF3D7_1337100) (Q8IDW1 1-305): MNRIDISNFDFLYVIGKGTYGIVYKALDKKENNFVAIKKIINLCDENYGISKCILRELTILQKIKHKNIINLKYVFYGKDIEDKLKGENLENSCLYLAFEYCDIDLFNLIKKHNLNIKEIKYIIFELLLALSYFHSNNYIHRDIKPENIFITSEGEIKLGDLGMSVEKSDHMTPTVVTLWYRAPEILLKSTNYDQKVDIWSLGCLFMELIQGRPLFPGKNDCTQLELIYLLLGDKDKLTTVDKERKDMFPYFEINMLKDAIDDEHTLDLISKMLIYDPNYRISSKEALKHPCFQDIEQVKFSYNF

| SMILES | growth inhibition [1] | inhibition [2] | inhibition [3] | growth inhibition [4] | outcome [5] | outcome [6] | outcome [7] | outcome [8] |
| --- | --- | --- | --- | --- | --- | --- | --- | --- |
| Fc1ccc(N(c2nc(-c3cc(F)cc(C(F)(F)F)c3)cs2)C2CCNCC2)cc1 | 10% (inactive) | 35% (inactive) | -3% (inactive) | 95% (active) | inactive | inactive | inactive | inactive |
| CC[C@H]1CN2CC[C@H]1C[C@@H]2[C@@H](O)c1ccnc2ccccc12 | 20% (inactive) | 10% (inactive) | -4% (inactive) | 98% (active) | inactive | inactive | inactive | inactive |
| CC[C@H]1CN2CC[C@H]1C[C@H]2[C@H](O)c1ccnc2ccc(O)cc12 | 2% (inactive) | 11% (inactive) | -3% (inactive) | 99% (active) | inactive | inactive | inactive | inactive |
| Cc1csc(NC2=NCCN2)n1 | 1% (inactive) | 10% (inactive) | 0% (inactive) | 99% (active) | inactive | inactive | inactive | inactive |
| Cc1ccc(/C=C/C(=O)NC2CCC(CN3CCC(c4c[nH]c5ccccc45)CC3)CC2)cc1 (centres undefined) | 66% (active) and 69% (active) | 32% (inactive) and 41% (inactive) | -2% (inactive) and 3% (inactive) | 101% (active) | inactive | inactive | inactive | inactive |
| CN(c1ccnc(Nc2ccc(CS(C)(=O)=O)cc2)n1)C1CCN(Cc2ccccc2)CC1 | 9% (inactive) | 10% (inactive) | 1% (inactive) | 83% (active) | inactive | inactive | inactive | inactive |
| CC1=CC(=O)[C@@H](O)[C@]2(C)[C@H]3[C@@]4(O)OC[C@@]35[C@@H](C[C@@H]12)OC(=O)C[C@H]5[C@@H](C)[C@H]4O | 98% (active) | 38% (inactive) | 4% (inactive) | 99% (active) | inactive | inactive | inactive | inactive |
| CN(C)c1cccc(CCNCCc2c[nH]c3ccc(Cl)cc23)c1 | 75% (active) | 19% (inactive) | -6% (inactive) | 94% (active) | inactive | inactive | inactive | inactive |
| CCOC(C(=O)OCCN(C(C)C)C(C)C)(c1ccccc1)c1ccccc1 | 4% (inactive) | 4% (inactive) | -2% (inactive) | 97% (active) | inactive | inactive | inactive | inactive |
| OC(CNC1CCCCC1)c1ccc(Cl)c(Cl)c1 (centres undefined) | 96% (active) | 17% (inactive) | -1% (inactive) | 99% (active) | inactive | inactive | inactive | inactive |
| COC(=O)c1ccc(CC(C)NCC(O)c2cccc(OC(F)(F)F)c2)cc1 (centres undefined) | 67% (active) | 2% (inactive) | -2% (inactive) | 98% (active) | inactive | inactive | inactive | inactive |
| CC[C@H]1CN2CC[C@H]1C[C@H]2[C@H](O)c1cc(N2CCCC(C(=O)N(CC)CC)C2)nc2ccc(OC)cc12 (some centres undefined) | 99% (active) | -13% (inactive) | -2% (inactive) | 101% (active) | inactive | inactive | inactive | inactive |
| COc1ccc(CC(C)NCC(O)c2ccc(Cl)c(Cl)c2)cc1 (centres undefined) | 96% (active) | 0% (inactive) | 6% (inactive) | 98% (active) | inactive | inactive | inactive | inactive |
| c1ccc2c(NCCCCCCNc3c4c(nc5ccccc35)CCCC4)c3c(nc2c1)CCCC3 | 51% (active) | 90% (active) | 3% (inactive) | 100% (active) | inactive | inactive | inactive | inactive |
| Cc1ccc(C)c(C=CC(=O)NC2CCC(CN3CCC(c4c[nH]c5ccccc45)CC3)CC2)c1 (centres undefined) | 55% (active) and 80% (active) | 38% (inactive) and 46% (inactive) | 3% (inactive) and 5% (inactive) | 101% (active) and 102% (active) | inactive | inactive | inactive | inactive |
| CCc1ccc(CC(C)NCC(O)c2ccccc2)cc1 (centres undefined) | 77% (active) | -7% (inactive) | -3% (inactive) | 89% (active) | inactive | inactive | inactive | inactive |
| CCN1CC[C@]2(c3cccc(OC)c3)Cc3nc4ccccc4c(-c4ccccc4)c3C[C@H]2C1 | 98% (active) | 0% (inactive) | -4% (inactive) | 99% (active) | inactive | inactive | inactive | inactive |
| S=C(NCCc1ccc(Cl)cc1)NC1CCC(CN2CCC(c3c[nH]c4ccccc34)CC2)CC1 (centres undefined) | 34% (inactive) and 84% (active) | 37% (inactive) and 42% (inactive) | -2% (inactive) and -8% (inactive) | 100% (active) and 101% (active) | inactive | inactive | inactive | inactive |
| O=C(/C=C/c1ccc2ccccc2c1)NC1CCC(CN2CCC(c3c[nH]c4ccccc34)CC2)CC1 (centres undefined) | 88% (active) | 28% (inactive) | 4% (inactive) | 100% (active) | inactive | inactive | inactive | inactive |
| CC(Cc1ccc(NC(=O)CCNCc2ccccc2)cc1)NCCc1cccc(Cl)c1 (centres undefined) | 100% (active) | 101% (active) | 3% (inactive) | 101% (active) | inactive | inactive | inactive | inactive |
| O=C(Nc1ccc(Cl)c(Cl)c1)N1CCC(CN2CCC(c3c[nH]c4ccccc34)CC2)CC1 | 69% (active) | 46% (inactive) | -2% (inactive) | 100% (active) | inactive | inactive | inactive | inactive |
| O=C(/C=C/c1ccc(Cl)c(Cl)c1)NCCC1CCC(N2CCC(c3c[nH]c4ccc(O)cc34)CC2)CC1 (centres undefined) | 3% (inactive) | 19% (inactive) | -7% (inactive) | 102% (active) | inactive | inactive | inactive | inactive |
| Cc1ccccc1C1=CCN(CCCN2c3ccccc3Sc3ccc(Cl)cc32)CC1 | 30% (inactive) | 14% (inactive) | 5% (inactive) | 90% (active) | inactive | inactive | inactive | inactive |

— PubChem BioAssay
